Where “and” joins values, the source holds several entries; their conditions need not be identical. Equal values may be shown once. About 2,000 (36%) of roughly 5,500 compounds were called active. Not shown: some 18% with an inconclusive outcome. Rule as the data show it: active = normalized growth mostly below about 0.91 (no sharp cut-off); inconclusive = no clear call, values can overlap the other calls; inactive = mostly above about 0.92. This is one part of the list. Some structures have more than one record in an assay (separate samples or runs), and their calls can disagree.
Test: chemical genetic growth profiling, strain panel (AID 1159580);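 also: tested at 20 µM; growth read once vehicle control cultures reached saturation at 30 °C; 1 = growth at the plate median or of vehicle wells; lower values mean less growth of the strain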
Conditions: S. cerevisiae deletion strains, growth OD

Question: What does the source list for `COc1ccc(-c2coc3cc(OC)ccc3c2=O)cc1`?
Answer: normalized growth (locus YAL013W, strain DEP1, stronger effect = lower value): 0.933 (inactive); normalized growth (locus YBR021W, strain FUR4, stronger effect = lower value): 1.02 (inactive); normalized growth (locus YBR229C, strain ROT2, stronger effect = lower value): 0.908 (active); normalized growth (locus YCL029C, strain bik1, stronger effect = lower value): 0.929 (inactive); normalized growth (locus YDL035C, strain GPR1, stronger effect = lower value): 0.905 (inactive); normalized growth (locus YDL074C, strain BRE1, stronger effect = lower value): 0.839 (inactive); normalized growth (locus YDL101C, strain DUN1, stronger effect = lower value): 0.891 (active); normalized growth (locus YDL185W, strain tfp1, stronger effect = lower value): 0.896 (active); normalized growth (locus YDL192W, strain arf1, stronger effect = lower value): 0.898 (active); normalized growth (locus YDR101C, strain arx1, stronger effect = lower value): 0.92 (inactive); normalized growth (locus YDR150W, strain NUM1, stronger effect = lower value): 0.94 (inactive); normalized growth (locus YDR162C, strain NBP2, stronger effect = lower value): 0.607 (active); normalized growth (locus YDR318W, strain mcm21, stronger effect = lower value): 0.912 (active); normalized growth (locus YDR388W, stronger effect = lower value): 0.92 (active); normalized growth (locus YDR502C, strain sam2, stronger effect = lower value): 0.907 (active); normalized growth (locus YEL061C, strain CIN8, stronger effect = lower value): 0.917 (active); normalized growth (locus YER110C, stronger effect = lower value): 0.907 (inactive); normalized growth (locus YER155C, strain BEM2, stronger effect = lower value): 1.01 (inactive); normalized growth (locus YER167W, strain BCK2, stronger effect = lower value): 0.906 (inactive); normalized growth (locus YGL078C, strain dbp3, stronger effect = lower value): 0.936 (inactive); normalized growth (locus YGL086W, strain mad1, stronger effect = lower value): 0.906 (active); normalized growth (locus YGL248W, strain PDE1, stronger effect = lower value): 0.876 (active); normalized growth (locus YGR078C, strain PAC10, stronger effect = lower value): 0.811 (active); normalized growth (locus YGR135W, strain pre9, stronger effect = lower value): 0.89 (active); normalized growth (locus YGR252W, strain gcn5, stronger effect = lower value): 0.851 (inactive); normalized growth (locus YHR030C, strain SLT2, stronger effect = lower value): 0.973 (inactive) and 0.882 (active); normalized growth (locus YHR079C, strain IRE1 (second series), stronger effect = lower value): 0.922 (active); normalized growth (locus YHR079C, strain IRE1, stronger effect = lower value): 0.976 (inactive); normalized growth (locus YHR094C, strain hxt1, stronger effect = lower value): 0.949 (inactive); normalized growth (locus YHR129C, strain ARP1, stronger effect = lower value): 0.915 (active); normalized growth (locus YHR200W, strain rpn10, stronger effect = lower value): 0.906 (active); normalized growth (locus YIL066C, strain RNR3, stronger effect = lower value): 0.807 (active); normalized growth (locus YIL073C, strain SPO22, stronger effect = lower value): 0.783 (inactive); normalized growth (locus YIL125W, strain kgd1, stronger effect = lower value): 0.941 (inactive); normalized growth (locus YIR030C, strain dcg1, stronger effect = lower value): 0.931 (inactive); normalized growth (locus YJL095W, strain BCK1, stronger effect = lower value): 0.983 (inactive) and 0.669 (active); normalized growth (locus YJL134W, strain LCB3, stronger effect = lower value): 0.941 (inactive); normalized growth (locus YJL168C, strain set2, stronger effect = lower value): 0.936 (inactive); normalized growth (locus YJL187C, strain SWE1 (second series), stronger effect = lower value): 0.891 (inactive); normalized growth (locus YJR043C, strain POL32, stronger effect = lower value): 0.885 (inactive); normalized growth (locus YJR066W, strain TOR1, stronger effect = lower value): 0.9 (inactive); normalized growth (locus YJR075W, strain HOC1, stronger effect = lower value): 0.913 (inactive); normalized growth (locus YKL009W, strain mrt4, stronger effect = lower value): 0.92 (inactive); normalized growth (locus YKL068W, stronger effect = lower value): 0.93 (active); normalized growth (locus YKL085W, strain MDH1 (second series), stronger effect = lower value): 0.928 (active); normalized growth (locus YKL085W, strain MDH1, stronger effect = lower value): 0.928 (active); normalized growth (locus YKL190W, strain CNB1, stronger effect = lower value): 0.933 (inactive); normalized growth (locus YKR001C, strain vps1, stronger effect = lower value): 0.644 (active); normalized growth (locus YLR039C, strain RIC1, stronger effect = lower value): 0.48 (active); normalized growth (locus YLR058C, strain SHM2, stronger effect = lower value): 0.906 (inactive); normalized growth (locus YLR102C, strain apc9, stronger effect = lower value): 0.941 (inactive); normalized growth (locus YLR113W, strain HOG1, stronger effect = lower value): 0.984 (inactive); normalized growth (locus YLR262C, strain YPT6, stronger effect = lower value): 0.468 (active); normalized growth (locus YLR268W, strain sec22, stronger effect = lower value): 0.919 (inactive); normalized growth (locus YLR330W, strain CHS5, stronger effect = lower value): 0.874 (active); normalized growth (locus YLR342W, strain FKS1 (second series), stronger effect = lower value): 0.763 (active); normalized growth (locus YLR371W, strain rom2, stronger effect = lower value): 0.933 (inactive); normalized growth (locus YLR418C, strain cdc73, stronger effect = lower value): 0.736 (active); normalized growth (locus YML016C, strain PPZ1, stronger effect = lower value): 0.922 (inactive); normalized growth (locus YML032C, strain rad52, stronger effect = lower value): 0.942 (inactive); normalized growth (locus YML124C, strain tub3, stronger effect = lower value): 0.925 (active); normalized growth (locus YMR078C, strain ctf18, stronger effect = lower value): 0.929 (inactive); normalized growth (locus YMR223W, strain ubp8, stronger effect = lower value): 0.911 (inactive); normalized growth (locus YMR263W, strain SAP30, stronger effect = lower value): 0.898 (inactive); normalized growth (locus YMR307W, strain GAS1, stronger effect = lower value): 0.658 (inactive); normalized growth (locus YNL067W, strain RPL9B, stronger effect = lower value): 0.886 (inactive); normalized growth (locus YNL183C, strain NPR1, stronger effect = lower value): 0.921 (inactive); normalized growth (locus YNL233W, strain BNI4, stronger effect = lower value): 0.888 (inactive); normalized growth (locus YNL250W, strain rad50, stronger effect = lower value): 0.943 (inactive); normalized growth (locus YNL271C, strain bni1, stronger effect = lower value): 0.918 (active); normalized growth (locus YNL298W, strain CLA4, stronger effect = lower value): 0.906 (active); normalized growth (locus YNL307C, strain MCK1, stronger effect = lower value): 0.543 (active); normalized growth (locus YNL322C, strain KRE1, stronger effect = lower value): 0.936 (inactive); normalized growth (locus YNR052C, strain pop2, stronger effect = lower value): 0.928 (inactive); normalized growth (locus YOL006C, strain TOP1, stronger effect = lower value): 0.589 (inactive); normalized growth (locus YOL012C, strain htz1): 0.966 (inactive); normalized growth (locus YOL147C, strain pex11, stronger effect = lower value): 0.922 (active); normalized growth (locus YOR061W, strain CKA2, stronger effect = lower value): 0.899 (inactive); normalized growth (locus YOR069W, strain VPS5, stronger effect = lower value): 0.937 (inactive); normalized growth (locus YOR136W, strain idh2, stronger effect = lower value): 0.971 (inactive); normalized growth (locus YOR144C, strain elg1, stronger effect = lower value): 0.937 (inactive); normalized growth (locus YOR184W, strain ser1, stronger effect = lower value): 0.783 (active); normalized growth (locus YOR231W, strain MKK1, stronger effect = lower value): 0.982 (inactive); normalized growth (locus YOR316C, strain cot1, stronger effect = lower value): 0.928 (inactive); normalized growth (locus YPL055C, strain LGE1, stronger effect = lower value): 0.836 (inactive); normalized growth (locus YPL256C, strain CLN2, stronger effect = lower value): 0.968 (inactive); normalized growth (locus YPR119W, strain clb2, stronger effect = lower value): 0.947 (inactive); normalized growth (locus YPR141C, strain kar3, stronger effect = lower value): 0.921 (inactive); normalized growth (locus YPR163C, strain tif3, stronger effect = lower value): 0.772 (active); normalized growth (locus YPR167C, strain met16, stronger effect = lower value): 0.943 (inactive); normalized growth (strain wtn01, stronger effect = lower value): 0.91 (inactive)

Source: PubChem BioAssay AID1159580 (chemical genetic matrix, 2015)
